# Screening results as filed in PubChem BioAssay.
# This is a sample that favours compounds with a hit; in the whole collection about 2.4% have one here.
# TDP1 inh: qHTS Assay for Inhibitors of Tyrosyl-DNA Phosphodiesterase (TDP1). Potency, µM (doses to about 130 µM), inactives show at the top dose activity change, negative = inhibition, hits mostly inhibitors. actives 0.28% (n = 350,000). Tyrosyl-DNA phosphodiesterase 1 (Homo sapiens), Q9NUW8. recombinant TDP1, AlphaScreen DNA substrate cleavage; note: % is set by controls: 0 for no effect and ±100 for the full control effect; nearly all actives have a fitted effect of over 40% in size
#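 Tdp1 1 nM final; 15 min RT w/ cpd; substrate 15 nM, 5 min; beads 10 ug/ml, 10 min; AlphaScreen read. Neg ctrl: no enzyme.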
# POLI inh: qHTS for Inhibitors of Polymerase Iota; DNA polymerase iota (Homo sapiens), Q9UNA4; Pol iota fluorescent replication assay, 10 min; Potency, µM (top dose mostly 115 µM), without a hit: at the highest dose activity, negative = inhibition, most hits filed as inhibitors; actives 1% (n = 390,000); AID 588590, 2011
# Target sequence (Q9UNA4 whole entry, looked up): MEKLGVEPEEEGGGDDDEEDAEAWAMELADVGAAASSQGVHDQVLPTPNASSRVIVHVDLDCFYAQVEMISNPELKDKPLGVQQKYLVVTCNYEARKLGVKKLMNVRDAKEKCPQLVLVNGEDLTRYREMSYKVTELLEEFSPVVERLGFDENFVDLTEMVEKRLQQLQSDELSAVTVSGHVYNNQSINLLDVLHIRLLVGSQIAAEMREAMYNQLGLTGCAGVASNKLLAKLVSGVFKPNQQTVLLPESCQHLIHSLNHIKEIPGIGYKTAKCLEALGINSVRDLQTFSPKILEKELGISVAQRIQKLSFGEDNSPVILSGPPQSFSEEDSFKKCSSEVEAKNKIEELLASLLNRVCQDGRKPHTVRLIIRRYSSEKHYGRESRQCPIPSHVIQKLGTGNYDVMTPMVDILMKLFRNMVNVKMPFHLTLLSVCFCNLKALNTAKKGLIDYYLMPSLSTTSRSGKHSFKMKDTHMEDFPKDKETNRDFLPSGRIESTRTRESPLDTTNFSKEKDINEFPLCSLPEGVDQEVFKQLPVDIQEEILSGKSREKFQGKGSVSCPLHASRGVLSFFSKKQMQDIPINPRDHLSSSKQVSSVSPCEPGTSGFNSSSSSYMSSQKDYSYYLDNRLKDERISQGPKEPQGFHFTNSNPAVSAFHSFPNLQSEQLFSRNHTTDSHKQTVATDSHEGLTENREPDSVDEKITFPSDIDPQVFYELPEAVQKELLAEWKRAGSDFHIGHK
#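 Pol iota at 10 nM preincubated 15 min with compounds at room temperature; reaction started with fluorescent substrate, 50 nM final. Fluorescence read kinetically at 0 and 10 min; buffer-only wells as negative control.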
# Pol eta inh-1: qHTS for Inhibitors of Polymerase Eta; DNA polymerase eta (Homo sapiens), Q9Y253; recombinant Pol eta, fluorescent DNA replication assay; Potency, µM (highest dose often 114 µM), for inactives: at the top dose activity change, negative = inhibition, most hits filed as inhibitors; actives 1.2% (n = 390,000); note: % is set by controls: 0 for no effect and ±100 for the full control effect
#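 Pol eta at 10 nM preincubated with compounds 15 min at room temperature; reaction started with fluorescent substrate (50 nM final) and read kinetically at 0 and 10 min.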
# POLB inh: qHTS Assay for Inhibitors of DNA Polymerase Beta. P06746. Pol beta primer extension/strand displacement, fluorescence kinetic. Potency, µM (doses to about 114 µM), for inactives: at the highest dose activity change, negative = inhibition, hits mostly inhibitors. actives 1.3% (n = 340,000); note: % is set by controls: 0 for no effect and ±100 for the full control effect
#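 Enzyme-only controls used 10 nM Pol beta; buffer lacking enzyme served as negative control. Compound preincubated 15 min, then 50 nM substrate added; 0 and 10 min reads at room temperature.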
# Pol kappa inh-1: qHTS for Inhibitors of Polymerase Kappa; DNA polymerase kappa (Homo sapiens), Q9UBT6; purified Pol kappa, fluorescent DNA synthesis assay, 10 min; Potency, µM (series often up to 107 µM), for the others: top-dose activity, negative = inhibition, hits mostly inhibitors; actives 0.53% (n = 400,000); note: % is set by controls: 0 for no effect and ±100 for the full control effect
#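 Enzyme at 10 nM met test compounds for 15 min at room temperature. Substrate addition (50 nM final) began the reaction, which was monitored by fluorescence at 0 and 10 min.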
# Pol kappa inh-2: qHTS for Inhibitors of Polymerase Kappa: Confirmatory Assay for Cherry-picked Compounds. AID 720501, 2013. purified Pol-kappa, fluorescent strand-displacement substrate. actives 76% (n = 920). Potency, µM, actives largely listed as inhibitors. shares compounds with Pol eta inh-1
# Pol eta inh-2: qHTS for Inhibitors of Polymerase Eta: Confirmatory Assay for Cherry-picked Compounds. Pol eta primer extension, TAMRA/BHQ fluorescence, 10 min. shares compounds with Pol eta inh-1. AID 720502, 2013. Potency, µM, hits mostly inhibitors. actives 64% (n = 2,600)
# * marks the source's active call; other numbers are inactive results; ? = inconclusive; nt = no result shown; [ ] = remark or other dose. Calls come from the whole dose curve; as a rule, active = well fitted curve in the direction sought with a large enough effect; inconclusive = small, poorly fitted or top-dose-only effect, or another doubt; inactive = no such curve, though single readings can be large; an effect the other way counts as inactive or inconclusive. Potency is the fitted concentration of half-maximal effect.
SMILES,TDP1 inh,POLI inh,Pol eta inh-1,POLB inh,Pol kappa inh-1,Pol eta inh-2,others
CCOc1cc(/C=C(\C#N)C(=O)Nc2cccc(C(=O)O)c2)ccc1OCc1ccccc1Cl,79µM*,?,56µM*,-2%,0%,?,
NC(=O)COc1ccc2cc(-c3ccccc3)c(=O)oc2c1,1%,-14%,-12%,35%,-32%,nt,
O=C1NC(=S)S/C1=C\c1cc(Cl)cc(Cl)c1O,nt,32µM*,35µM*,nt,?,nt,Pol kappa inh-2=24*
COc1ccc(NC(C)=O)cc1NC(=O)CSc1nc2ncccc2[nH]1,4%,2%,-14%,-7%,-9%,nt,
Cc1cn2c(=O)cc(COc3ccc(NC(=O)c4cccc(F)c4)cc3)nc2s1,1%,10%,-17%,1%,-6%,nt,
C=CCn1c(SCC(=O)c2ccc(O)c(O)c2)nnc1-c1cccc(C)c1,0%,79µM*,16µM*,nt,45µM*,?,
Cc1ccccc1NC(=O)CSc1[nH]c(=O)cc(C)c1C#N,-10%,?,20µM*,3%,?,?,
Cc1ccc(-n2ncc3c(N4CCCCC4)ncnc32)cc1Cl,3%,-20%,-8%,0%,-6%[60.1 µM],nt,
CC(C)OCCCN1C=C2C(=O)C(C)(OC(=O)C3CCCC3)C(=O)C=C2C=C1c1ccsc1 (stereo not drawn),8%[12.3 µM],nt,nt,nt,nt,nt,
Cc1cccc(CN2CC34C=CC(CC3S2(=O)=O)O4)c1 (stereo not drawn),9%,9%,nt,nt,9%,nt,
Cc1nnc(NC(=O)c2cc(-c3ccncc3)nc3c(C)cccc23)s1,3%,79µM*,45µM*,7%,-11%,67*,
CC(=O)NC1C(c2nc3ccccc3s2)=C(c2ccccc2)C(=O)N1c1ccc(C)cc1 (stereo not drawn),4%,0%,1%,-11%,-12%,nt,
O=S1(=O)C2CC3CCC2(CN1Cc1ccccc1)O3 (stereo not drawn),6%,-17%,nt,nt,-4%,nt,
CCCOC(=O)C1=C(C)CS[C@@H]2[C@H](NC(=O)COc3ccccc3)C(=O)N12,nt,10%,nt,nt,-29%,nt,
CC(=O)c1ccc(S(=O)(=O)N(CCCO)Cc2cc3cc(C)ccc3[nH]c2=O)cc1,-3%,?,50µM*,40µM*,-26%,60*,
CC(Oc1ccc2ccc(=O)oc2c1)C(=O)NC(Cc1c[nH]c2ccc(O)cc12)C(=O)O (stereo not drawn),nt,?,22µM*,?,?,?,
CCCCOc1cccc(C(=O)N(Cc2cccs2)c2ccc(OC)cc2)c1,-10%,?,nt,-5%,-7%,nt,
CC1(C)CC(=O)C2=C(C1)c1c(ccc3ccccc13)NC2c1ccc(C(=O)O)cc1 (stereo not drawn),nt,21%,4%,15%,-9%,nt,
CN=c1scc(C)n1/N=C/c1ccc(O)c(O)c1O,-2%,7.9µM*,3.5µM*,5µM*,13µM*,54*,
CCOc1ccc(C(=O)OCC(=O)N2CCOCC2)cc1OCC,0%,21%,-3%,18%,-8%,nt,
COc1ccccc1N1C(=N)S/C(=C\c2ccc(-c3ccccc3C(=O)O)o2)C1=O,11µM*,20µM*,14µM*,79µM*,50µM*,30*,Pol kappa inh-2=19*
O=C(O)CN1C(=O)/C(=C\c2cccc(OCc3ccc(Cl)cc3Cl)c2)SC1=S,0%,?,79µM*,0%,-9%,?,Pol kappa inh-2=47*
CNS(=O)(=O)c1cccc(C(=O)OC2CCOC2=O)c1 (stereo not drawn),-8%[0.0935 µM],115%,-13%,0%,-5%,nt,
